Assay results published in PubChem BioAssay AID1159580 (chemical genetic matrix, 2015).
Out of some 5,500 compounds screened, about 2,000 (36%) were called active. Roughly 18% stayed inconclusive and do not appear here. Rule as the data show it: active = normalized growth mostly below about 0.91 (no sharp cut-off); inconclusive = no clear call, values can overlap the other calls; inactive = mostly above about 0.92. The list shows a part of the results.

Experiment: chemical genetic growth profiling, strain panel (AID 1159580);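 also: tested at 20 µM; growth read once vehicle control cultures reached saturation at 30 °C; 1 = growth at the plate median or of vehicle wells; lower values mean less growth of the strain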
Conditions: S. cerevisiae deletion strains, growth OD

Measured: normalized growth

CCN(CC)[N+]([O-])=NO
inactive: locus YHR030C, strain SLT2, stronger effect = lower value 0.974 | locus YHR079C, strain IRE1, stronger effect = lower value 0.986 | locus YJL095W, strain BCK1, stronger effect = lower value 0.987 | locus YJR066W, strain TOR1, stronger effect = lower value 0.931 | locus YLR113W, strain HOG1, stronger effect = lower value 0.961 | locus YNL183C, strain NPR1, stronger effect = lower value 0.935 | locus YOR231W, strain MKK1, stronger effect = lower value 0.966 | locus YPL256C, strain CLN2, stronger effect = lower value 0.951
